# Assay results taken from PubChem BioAssay AID1347426 (Functional Genomics Laboratory (NCATS/FGL), 2020).
# Among all 31,000 sequences or so, about 1,400 (4.5%) were called active. The entries come from a sample that favours actives as a whole. A number with no mark means an inactive call.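 How the source made its calls: active means median seed-adjusted z-score above 1 or below -1; inactive means the rest.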
# Experiment: Novel Modifiers of Survival Motor Neuron (SMN) Protein: Gene Identification via Genome-wide siRNA Screen;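 further: luminescence tracks full-length SMN protein made from the SMN2 reporter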
# Settings: HEK293T SMN2-luciferase reporter, siRNA knockdown, 72 h; actives lie on both sides
# In short: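 Luciferase signal, proportional to full-length SMN made from an SMN2 cDNA reporter in stable HEK293T cells, was read 72 h after siRNA reverse transfection. Values were expressed as MAD scores after non-targeting-control normalization and log10 conversion; seed analysis flagged off-targets.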
row,Sequence,median seed-adjusted z-score
1,GCUGUGGAUUGUCCAACAATT against NPY5R,0.213
2,UGGUCGUUAUGGUCCUAUATT against FUSIP1,0.865
3,AGCUCGUACUGUUCCAAUATT against MMP19,0.43
4,AGAUGUACCUAUGUCAAGATT against OVOL1,-0.0414
5,GUGUUUUUGUAGUUACCUATT against TSEN34,0.918
6,CAAUAUGCCUUUCUCUACATT against DNASE1L3,0.0678
7,GCCUACAAGCAGAUUCAAATT against PTRH2,0.0467
8,GAUUAUACAUAUUUCGCAATT against BRCA2,0
9,GCAGUACGGAAGCUACCGATT against SS18L1,-0.174
10,GCCUCACAUUUUCUAAUGATT against RRM2,-3.84 (active)
11,GAGUUCCUCUUGGAUCUAATT against CASQ2,0.4
12,CUGUUGCACUUCACAUUUUTT against TRIP13,1 (active)
13,GCAGUAAUGUUGAUAUAGATT against VDAC3,0.646
14,CUACGGCUACGUCUACAUCTT against GPR25,0.377
15,GAGAAGAUCUGGAACUCAUTT against CRAT,-1.42 (active)
16,CUUUAUGACUUAGAGUUAATT against BAAT,0.641
17,AGCUCAUAGCUGACCCAGATT against ZC3H3,-0.622
18,GCCUAAAUCCCAAAUCGAATT against CXCL11,-0.135
19,ACCUCGGACUGGUACAUGATT against SLC38A3,-0.177
20,CAAUCCUCAUGCUAAACCATT against SGK1,-0.659
21,GGUCCUCAUUGAAAACGAATT against BTBD11,-0.00434
22,GCCCAUUAAUAUUAUAGGUTT against LAP3,0.0175
23,GUAUAUAAACAGACAAUGATT against DNAJC8,-1.62 (active)
24,CGGUAUUAUUGUCAUUGCATT against UBE2K,0.497
25,GGAAGACAGAGAAUCGAAATT against SEMA5A,-0.443
26,GGACAAAGACUGGUACGUUTT against HTT,-0.234
27,GAACCUAUCUGAUCGGCAATT against RFX3,0.17
28,GGAAAACAAGCUCAUCAAUTT against HOXA6,-0.282
29,GCAACUCCUUCCUCGCUAATT against RBM17,0
30,CAAUGAAGACUGAUGUAUUTT against SLC9A2,-1.02 (active)
